The list is not random: actives were taken first. Their share in the collection is about 2.4%.
PP1 inh – blocks human PP1-alpha phosphatase, a PP5 counter-screen; P62136; purified PP1alpha, OMFP fluorescence; inhibition, % at 6.7 µM; hit rate 0.9% among 320,000; AID 2235;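 active = inhibition above the mean inhibition of all tested compounds plus 3 SD, computed separately for each screening campaign, cut at about 15% in these data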
PP5 inh – blocks human protein phosphatase 5 activity; P53041; purified PP5c, OMFP substrate fluorescence; hit rate 0.18% among 320,000; inhibition, % at 6.7 µM;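 active = inhibition above the campaign's mean inhibition across all tested compounds plus 3 SD, cut at about 9.5% in these data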
PREPL inh – inhibits the human prolyl oligopeptidase-like enzyme; Q4J6C6; recombinant PREPL, fluorescence polarization activity-based probe; inhibition, % at 5.96 µM; hit rate 0.68% among 320,000; AID 2751; in the data active = inhibition above about 43%
Target sequence (Q4J6C6 whole entry, looked up): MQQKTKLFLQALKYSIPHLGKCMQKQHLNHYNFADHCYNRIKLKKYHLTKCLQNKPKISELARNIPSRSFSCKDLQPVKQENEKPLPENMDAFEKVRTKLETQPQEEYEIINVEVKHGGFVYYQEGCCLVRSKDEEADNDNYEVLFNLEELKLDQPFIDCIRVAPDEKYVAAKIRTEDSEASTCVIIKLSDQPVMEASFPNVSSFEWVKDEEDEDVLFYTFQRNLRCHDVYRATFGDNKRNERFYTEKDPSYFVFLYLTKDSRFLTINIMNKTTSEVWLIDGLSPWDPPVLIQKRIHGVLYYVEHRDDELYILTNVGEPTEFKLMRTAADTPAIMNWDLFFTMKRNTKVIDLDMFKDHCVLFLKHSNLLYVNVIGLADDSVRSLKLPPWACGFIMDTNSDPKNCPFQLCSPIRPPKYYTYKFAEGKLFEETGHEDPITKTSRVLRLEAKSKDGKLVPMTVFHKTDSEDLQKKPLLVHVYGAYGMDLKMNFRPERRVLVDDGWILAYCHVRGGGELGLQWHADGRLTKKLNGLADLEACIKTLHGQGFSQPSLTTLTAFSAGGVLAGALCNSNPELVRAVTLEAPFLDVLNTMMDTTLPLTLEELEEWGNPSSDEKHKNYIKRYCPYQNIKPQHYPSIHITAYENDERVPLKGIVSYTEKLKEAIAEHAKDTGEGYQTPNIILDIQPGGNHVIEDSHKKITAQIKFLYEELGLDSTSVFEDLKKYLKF
NadD block – blocks S. aureus nicotinate mononucleotide adenylyltransferase; inhibition, % at 20 µM; hit rate 0.78% among 360,000; purified NadD enzyme, colorimetric absorbance read-out; AID 602399; in the data active = inhibition above about 26%
Rpn11 inh – inhibitors of human proteasome Rpn11; O00487; human 26S proteasome, Ub4-pepOG fluorescence polarization; 20S core pre-blocked with epoxomicin; hit rate 0.59% among 360,000; AID 588493; inhibition, % at 20 µM;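 active = inhibition at 20 µM, scaled to each plate's controls, above about 33%, limit read from the data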
PP5 conf – PP5 (human) inhibition, confirmation; hit rate 22% among 460; Purified PP5, fluorogenic phosphatase substrate, fluorescence; inhibition, % at 6.7 µM; shares compounds with PP5 inh; AID 2331; in the data active = inhibition above about 9.5%
PP1 inh counter – counter-screen for PP5 inhibitors: human PP1 phosphatase inhibition. shares compounds with PP5 inh. PP1 enzyme, fluorescent phosphatase substrate. inhibition, % at 6.7 µM. hit rate 4% among 460. AID 2355; in the data active = inhibition above about 16%
Hits are given with their value; – = inactive; · = no result shown.

SMILES | PP1 inh | PP5 inh | PREPL inh | NadD block | Rpn11 inh | PP5 conf | PP1 inh counter
O=C(c1cc(-c2ccc(Cl)cc2)n(-c2ccc(Cl)cc2)n1)N1CCOCC1 | – | 13.2 | – | – | – | – | –
COc1cc(C#N)c(NC(=S)N2CCN(C(=O)c3ccco3)CC2)cc1OC | · | · | · | – | – | · | ·
Cc1cccc(NC(=S)N=Nc2c(O)[nH]c3ccccc23)c1 | – | – | – | – | – | · | ·
CCc1sc(C(=O)Nc2nc(-c3ccccn3)cs2)cc1C | · | · | – | – | – | · | ·
Cc1ccc(C(=O)NCCn2c(N)c(C#N)c3nc4ccccc4nc32)cc1 | – | – | – | – | – | · | ·
CC(C)(C)P(=O)(CO)c1ccccc1 (centres undefined) | – | 10.8 | – | – | – | – | –
COc1ccc(CCNC(=O)COc2ncnc3cc([N+](=O)[O-])ccc23)cc1 | – | – | – | – | – | · | ·
CC(=C\c1ccccc1)/C=C1/SC(=O)N(CCCC(=O)Nc2ccc(C(=O)O)cc2)C1=O | – | – | – | – | – | · | ·
CC1=NN(c2ccccc2)C(=O)/C1=C/C=C/C=C/N(C)C | – | 10.4 | – | – | · | 13.9 | –
Cc1ccc(/C=C/C(=O)NC2CCCCCCC2)o1 | – | – | – | – | – | · | ·
O=C1OCCC1Sc1nnc(-c2cccc(Br)c2)o1 (centres undefined) | – | 12.2 | – | – | – | – | –
CN(C)C(=O)Cn1c(SCC(=O)NC2CCCCC2)nc2ccccc21 | – | 10.0 | – | – | – | – | –
N#Cc1cccnc1N1CCN(C(c2ccnc3ccccc23)c2nnnn2-c2ccc3c(c2)OCCO3)CC1 (centres undefined) | · | · | · | – | · | · | ·
CC(=O)Nc1cccc(-c2ccnc3c2CC(C)(C(=O)NCc2ccc(F)c(F)c2)O3)c1 (centres undefined) | · | · | · | – | – | · | ·
FC(F)C(F)(F)C(F)(F)C(F)(F)c1cc(-c2ccccc2)n[nH]1 | – | 10.8 | – | – | – | 9.7 | –
CCOC(=O)C1CCCN(CC(O)COc2ccc(OC)cc2C(C)(C)C)C1 (centres undefined) | – | 10.7 | – | – | – | – | –
COc1ccc(C(=O)CSc2nc(-c3ccccn3)nc(C)c2Cl)cc1 | – | – | – | – | – | · | ·
Cc1cc(C)c(NC(=O)COC(=O)c2cccc3c2C(=O)c2ccccc2C3=O)c(C)c1 | – | – | – | – | – | · | ·
CN1CCN(C(=O)c2ccc3c(Cl)c4c(nc3c2)CCCC4)CC1 | – | – | – | – | – | · | ·
CC(C)C[C@H](NC(=O)c1[nH]cnc1C(=O)N[C@H](C)c1ccccc1)C(=O)OC(C)(C)C | – | 10.2 | – | – | – | – | –
CC(C)C[C@H](NC(=O)c1nc[nH]c1C(=O)N[C@@H](CC(C)C)C(=O)OC(C)(C)C)C(=O)OC(C)(C)C | – | 10.2 | – | – | – | – | –
COCC(=O)N(Cc1cc2cccc(C)c2[nH]c1=O)c1ccccc1 | – | 10.0 | – | – | – | – | –
O=S(=O)(c1ccc(Br)s1)n1cccn1 | – | 12.0 | – | – | – | – | –
CCCN(CC1CC1)c1nc(N)c2c(N)nc(OC)cc2c1C#N | – | 11.9 | – | – | – | 38.8 | –
CCc1ccc(C2=NN(c3ccc(S(N)(=O)=O)cc3)C(c3ccc(F)cc3)C2)cc1 (centres undefined) | – | 12.0 | – | – | – | – | –
SMILES | PP1 inh | PP5 inh | PREPL inh | NadD block | Rpn11 inh | PP5 conf | PP1 inh counter
O=C(CC1C(=O)NCCN1C(=O)Nc1ccc(F)cc1)Nc1ccc(F)cc1 (centres undefined) | – | 9.7 | – | – | – | – | –
O=C(NNc1cc(N2CCCC2)nc(N2CCCC2)n1)c1ccc([N+](=O)[O-])cc1 | – | 11.0 | – | – | – | 34.0 | –
Cc1cc(C)nc(NC(=O)c2c(F)c(F)c(F)c(C(=O)Nc3cc(C)cc(C)n3)c2F)c1 | – | – | – | – | – | · | ·
COC(=O)c1c(-c2ccccc2)oc2c1C(OCCO)CCC2 (centres undefined) | · | · | · | – | · | · | ·
CC(C)Oc1cc(NC(=O)CS(=O)CC(=O)Nc2cccc(C(F)(F)F)c2)c(Cl)cc1Cl (centres undefined) | – | 12.8 | – | – | – | – | –
COc1cc(NC(=O)c2c(Cl)cnn2C)c(OC)cc1Cl | – | – | – | – | – | · | ·
Cc1ccc(-c2ccc(/C=N\n3cnnc3)o2)c(Br)c1 | – | 10.5 | – | – | – | – | –
O=C(C=Cc1ccccc1)c1cc(Br)ccc1O | · | · | · | – | – | · | ·
COc1ccc(CCNc2nc(-c3ccncc3)cs2)cc1OC | – | – | – | – | – | · | ·
COc1ccc2[nH]c(O)c(N=NC(=O)Cc3cccs3)c2c1 | – | – | – | – | – | · | ·
COC/C=C/C1=CC2=CC(=O)C(C)(OC(=O)c3cnc4ccccc4n3)C(=O)C2=CN1c1cccc(C#N)c1 (centres undefined) | – | – | – | · | · | · | ·
COc1ccc(-c2csc(NC(=O)c3ccccc3S(C)(=O)=O)n2)cc1 | – | 11.3 | – | – | – | – | –
CC(C)(C)OC(=O)NCCCC[C@H](NC(=O)c1nc[nH]c1C(=O)NCc1ccccc1)C(=O)OC(C)(C)C | – | – | – | – | – | · | ·
COC(CNC(=O)c1ccc(CS(=O)(=O)c2ccccc2)o1)OC | – | 13.9 | – | – | – | – | –
C[C@H](NC(=O)c1nc[nH]c1C(=O)N[C@@H](Cc1ccccc1)C(=O)OC(C)(C)C)C(=O)OC(C)(C)C | – | 10.8 | – | – | – | – | –
COc1ccc(N(C(=O)c2ccc(S(=O)(=O)N3CCCC3)cc2)C2C=CS(=O)(=O)C2)cc1 (centres undefined) | – | – | – | – | – | · | ·
COc1ccc(NC(=O)C2(C)Cc3c(-c4cccc(C(N)=O)c4)ccnc3O2)cn1 (centres undefined) | · | · | · | – | – | · | ·
CC(=O)C1=C(c2ccc(Br)cc2)C(=O)c2ccccc2C1=O | – | 11.1 | – | – | – | 10.4 | –
COc1ccc(-n2c(N)c(C(=O)NCc3ccco3)c3nc4ccccc4nc32)cc1 | – | – | – | – | – | · | ·
CCC(CO)Oc1cc(NC(=O)c2ccc(OC)cc2)c2ncn(C(C)C)c2c1 (centres undefined) | · | · | – | – | – | · | ·
CCCS(=O)(=O)NC(=O)C1(C)CCN(C(=O)c2ccc(C#N)cc2)C1 (centres undefined) | · | · | · | – | – | · | ·
O=C(Nc1ccc(N2CCOCC2)cc1)c1ccc2nc(-c3ccco3)c(-c3ccco3)nc2c1 | – | – | – | – | – | · | ·
CCCC(C)c1oc(=O)cc(O)c1C (centres undefined) | · | · | · | – | – | · | ·
CC(=O)c1c(C)[nH]c(C(=O)OCc2nnc(-c3ccc([N+](=O)[O-])cc3)o2)c1C | · | · | – | – | – | · | ·
Oc1ccccc1/C=N/Nc1cc(N2CCCC2)nc(N2CCCC2)n1 | – | 13.7 | – | – | – | 44.1 | –
COc1ccc(OC)c2sc(N(CCN(C)C)C(=O)c3cc(Cl)sc3Cl)nc12 | – | 10.5 | – | – | – | – | –

Screens from PubChem BioAssay.
